Results from PubChem BioAssay AID434970 (Sanford-Burnham Center for Chemical Genomics, 2010).
The campaign covered roughly 11,000 compounds. About 310 (2.8%) were called active. Cut-off read from the data, not from the text of the source: active = activity change below about -85%; inactive = the rest. Shown is part of a subset that was picked to be rich in actives.

What follows are molecules tested on intestinal alkaline phosphatase [Mus musculus] (assay: mouse intestinal phosphatase enzyme activation – biochemical, luminescence, single concentration, confirmation (AID 434970)). Conditions: purified mouse IAP, CDP-Star luminescence, 30 min, at 10 µM; activation factor: measured here: IAP activation factor, stronger effect = higher value; activity change, negative = activation: stronger effect = lower value.
In the case of `COc1ccc(Nc2nc(-c3cccs3)cs2)cc1`, the activation factor is reported as 0.881 and the activity change, negative = activation is reported as 11.9% (inactive).
With `CCc1ccc(NC(=O)Nc2ccc3c(c2)N(C)C(=O)CS3)cc1` the activation factor was 2.14 and the activity change, negative = activation was -114% (active).
For `COc1cc(NC(=O)NCC2CCN(Cc3ccccc3C)CC2)cc(OC)c1OC`, the activation factor was 2.9 and the activity change, negative = activation was -190% (active).
With `CCc1ccc(NC(=O)c2sccc2-n2cccc2)cc1` the activation factor was 1.04 and the activity change, negative = activation was -4.35% (inactive).
For `Cc1nn(C(C)C)c(C)c1CN1CCC(C(=O)Nc2cccc(-c3cccc(F)c3)c2)CC1`, the activation factor was 4.89 and the activity change, negative = activation was -389% (active).
For `CC(NC(=O)C1CCC1)c1ccccc1` (centres undefined), the activation factor was 1.12 and the activity change, negative = activation was -11.9% (inactive).
`CC(=O)Nc1ccc(S(=O)(=O)Nc2cccc(NC(=O)C(C)(C)C)c2)cc1` was tested, and the activation factor was 1.12 and the activity change, negative = activation was -11.8% (inactive).
`COc1ccc(OC)c(S(=O)(=O)n2ccnc2C)c1` was tested, and the activation factor was 0.998 and the activity change, negative = activation was 0.15% (inactive).
With `CCOC(=O)C1C(=O)NC(N2CCCCC2)=NC1C(C)C` (centres undefined) the activation factor was 0.936 and the activity change, negative = activation was 6.4% (inactive).
`OC[C@@H]1[C@@H](c2ccccc2)C(c2ccc(F)cc2)=NN1c1ccccc1` was tested, and the activation factor was 1.65 and the activity change, negative = activation was -64.5% (inactive).
`COc1ccc(C(=O)NC(Oc2ccccc2)C(Cl)(Cl)Cl)cc1` (centres undefined) was tested, and the activation factor was 1.06 and the activity change, negative = activation was -6.15% (inactive).
For `S=C(NCCC(c1ccccc1)c1ccccc1)Nc1cccc(Cl)c1`, the activation factor was 3.74 and the activity change, negative = activation was -274% (active).
For `COc1ccc(S(=O)(=O)Nc2cc(C(C)C)c(O)cc2C)cc1`, the activation factor was 0.996 and the activity change, negative = activation was 0.45% (inactive).
With `CCCCOc1ccc(NC2=NC3(CCCCC3)N=C(N)N2)cc1` the activation factor was 5.53 and the activity change, negative = activation was -453% (active).
With `CCCCC(=O)Nc1ccc(F)c(Cl)c1` the activation factor was 1.05 and the activity change, negative = activation was -5.3% (inactive).
For `CCCc1n[nH]c2c1/C(=N\O)CCC2`, the activation factor was 1.05 and the activity change, negative = activation was -5.35% (inactive).
`CCOC(=O)c1c(N)sc(C(N)=O)c1C` was tested, and the activation factor was 1.01 and the activity change, negative = activation was -0.6% (inactive).
With `Cc1noc(C)c1S(=O)(=O)Nc1ccc(C(=O)NC2CCCCCC2)cc1` the activation factor was 1.07 and the activity change, negative = activation was -7.15% (inactive).
With `CCc1cc(Cn2nc(-c3ccccc3)cc2C(=O)NCc2cccs2)on1` the activation factor was 1.89 and the activity change, negative = activation was -88.9% (inactive).
For `Cc1ccc(C2=NN3C(C(=O)c4ccccc4)Oc4ccccc4C3C2)cc1` (centres undefined), the activation factor was 0.916 and the activity change, negative = activation was 8.35% (inactive).
`CCOc1cccc(CN2CCC(n3nccc3NC(=O)CCCc3ccccc3)CC2)c1` was tested, and the activation factor was 2.3 and the activity change, negative = activation was -130% (active).
With `COc1ccc2[nH]c3c(c2c1)CCN1C(=O)C(CC(=O)NCCN2CCOCC2)C[C@H](C(=O)N2CCOCC2)[C@@]31CCC1CCCC1` (some centres undefined) the activation factor was 1.04 and the activity change, negative = activation was -4.1% (inactive).
In the case of `Cn1c(Cn2cnc3ccccc32)nnc1SCC(=O)CC(=O)Nc1ccccc1`, the activation factor is reported as 0.996 and the activity change, negative = activation is reported as 0.45% (inactive).
`C#CCOCCOCCOCCNc1nc(N2CCN(C(=O)[C@H](Cc3cc4ccccc4[nH]3)n3cc([C@@H](N)C(C)CC)nn3)CC2)nc(N2CCN(C(=O)[C@H](Cc3cc4ccccc4[nH]3)n3cc([C@@H](N)Cc4ccc(O)cc4)nn3)CC2)n1` (some centres undefined) was tested, and the activation factor was 1.43 and the activity change, negative = activation was -42.8% (inactive).
For `C#CCOCCOCCOCCNc1nc(N2CCN(C(=O)CCCCCCCCCCNC(=O)Cn3cc(CCCCCN)nn3)CC2)nc(N2CCN(C(=O)CCCCCCCCCCNC(=O)[C@H]([C@@H](C)CC)n3cc(CCCCN=C(N)N)nn3)CC2)n1`, the activation factor was 10 and the activity change, negative = activation was -904% (active).
With `CCCN1CCN(C(=O)c2cn(CC(C)C)c(=O)c3cc(OC)c(OC)cc23)CC1` the activation factor was 1.04 and the activity change, negative = activation was -4.4% (inactive).
For `COc1ccc(NC(=O)Nc2ccc3c(c2)C(=O)N([C@H](C)CO)C[C@H](C)[C@@H](CN(C)C(=O)Nc2ccc(OC)cc2)O3)cc1`, the activation factor was 1.6 and the activity change, negative = activation was -60% (inactive).
For `CCc1ccc(NC(=S)NC2CC3CCCC(C2)N3Cc2cccs2)cc1` (centres undefined), the activation factor was 1.88 and the activity change, negative = activation was -87.8% (inactive).
For `CCOC(=O)c1c(N)sc(C(O)(C(F)(F)F)C(F)(F)F)c1-c1ccccc1`, the activation factor was 1.07 and the activity change, negative = activation was -6.55% (inactive).
For `CN(C)CCCNC(=O)C[C@H]1C[C@H](C(=O)N2CCCCC2)[C@@]2(CCc3ccccc3)c3[nH]c4cc(-c5ccco5)ccc4c3CCN2C1=O`, the activation factor was 1.28 and the activity change, negative = activation was -28.4% (inactive).
With `CC(=O)NC1=NN(C(C)=O)C(c2cccs2)S1` (centres undefined) the activation factor was 1.08 and the activity change, negative = activation was -8% (inactive).
`Cc1ccc(-c2cc(C(F)F)n3ncc(C(=O)N4CCN(c5cccc(C)c5C)CC4)c3n2)cc1` was tested, and the activation factor was 0.892 and the activity change, negative = activation was 10.8% (inactive).
With `S=C(Nc1ccc(Oc2ccccc2)cc1)NC1CCCC1` the activation factor was 1.5 and the activity change, negative = activation was -49.8% (inactive).
For `C=CCn1c(SCC(=O)Nc2cc(C)ccc2OC)nnc1-c1ccco1`, the activation factor was 1.07 and the activity change, negative = activation was -7.4% (inactive).
In the case of `C[C@H](CO)N1C[C@H](C)[C@H](CN(C)Cc2ccc(Oc3ccccc3)cc2)Oc2ccc(NC(=O)Nc3cccc4ccccc34)cc2CC1=O`, the activation factor is reported as 2.03 and the activity change, negative = activation is reported as -103% (active).
`CC(O)c1nc2ccccc2n1Cc1nnc(-c2ccc(Cl)cc2)o1` (centres undefined) was tested, and the activation factor was 0.857 and the activity change, negative = activation was 14.3% (inactive).
For `Cc1ccc(S(=O)(=O)N2CCN(C(=O)CSc3nc4ccccc4c(=O)[nH]3)CC2)c(C)c1`, the activation factor was 1.1 and the activity change, negative = activation was -10.3% (inactive).
For `O=C(NCc1ccc(Cl)cc1Cl)C1CCN(S(=O)(=O)c2ccc3c(c2)OCCCO3)CC1`, the activation factor was 1.48 and the activity change, negative = activation was -48.2% (inactive).
With `C/C(CC(=O)Nc1cccc(Cl)c1)=N\NC(=O)Cc1ccc(Cl)cc1` the activation factor was 1.02 and the activity change, negative = activation was -2.2% (inactive).
With `Cc1ccccc1NC1=C(Cl)C(=O)OC1OC(C)C` (centres undefined) the activation factor was 0.976 and the activity change, negative = activation was 2.45% (inactive).
In the case of `CN(c1cccc(NC(=O)Nc2ccc(Cl)cc2)c1)S(C)(=O)=O`, the activation factor is reported as 1.91 and the activity change, negative = activation is reported as -91.2% (inactive).
With `O=C(c1ccc(C(=O)N2CCOCC2)nc1)N1CCOCC1` the activation factor was 1.09 and the activity change, negative = activation was -8.9% (inactive).
`COc1ccc(C(=O)CSc2nnnn2Cc2ccccc2)cc1` was tested, and the activation factor was 0.953 and the activity change, negative = activation was 4.7% (inactive).
`COc1ccc(OC)c(NC(=O)C(=O)/C=C(\O)c2cc(OC)ccc2OC)c1` was tested, and the activation factor was 0.905 and the activity change, negative = activation was 9.55% (inactive).
In the case of `CC1CCCN(C(=O)C2(NC(=O)Nc3cccc(F)c3)CCCCC2)C1` (centres undefined), the activation factor is reported as 1.81 and the activity change, negative = activation is reported as -81.1% (inactive).
For `O=C(NCCN1CCN(Cc2ccccc2)CC1)Nc1cc(Cl)cc(Cl)c1`, the activation factor was 1.43 and the activity change, negative = activation was -42.5% (inactive).
In the case of `C=C(C)c1cccc(C(C)(C)NC(=O)NCC2COCCO2)c1` (centres undefined), the activation factor is reported as 1.09 and the activity change, negative = activation is reported as -9.1% (inactive).
For `O=C(Nc1cccc(-c2cccc(F)c2)c1)C1CCN(C2CCC2)CC1`, the activation factor was 2.55 and the activity change, negative = activation was -155% (active).
For `Cc1ccc(CNC(=O)c2ccc(NC(=O)CCS(=O)(=O)c3cccs3)cc2)cc1`, the activation factor was 0.978 and the activity change, negative = activation was 2.15% (inactive).
For `O=C(CCn1cnc2ccccc2c1=O)Nc1cccc(Cl)c1`, the activation factor was 1.01 and the activity change, negative = activation was -1.4% (inactive).
With `Cc1ccc(S(=O)(=O)N(C)C[C@H]2Oc3c(NC(=O)Nc4cccc5ccccc45)cccc3C(=O)N([C@@H](C)CO)C[C@@H]2C)cc1` the activation factor was 3.14 and the activity change, negative = activation was -214% (active).
`O=C(NNc1cccc(Cl)n1)Nc1ccccc1` was tested, and the activation factor was 0.964 and the activity change, negative = activation was 3.55% (inactive).
For `CCOC(=O)C1=C(C)OC(N)=C(C#N)C1c1cc2cc(C)ccc2nc1N1CCCCC1` (centres undefined), the activation factor was 1.02 and the activity change, negative = activation was -1.65% (inactive).
`COc1ccc(NC(=O)Nc2ccc3c(c2)C(=O)N([C@H](C)CO)C[C@H](C)[C@@H](CN(C)S(=O)(=O)c2cccs2)O3)cc1` was tested, and the activation factor was 2.1 and the activity change, negative = activation was -110% (active).
With `O=C(NCCc1ccccc1)c1cc(-c2ccccc2)c(N2CCOCC2)s1` the activation factor was 1.46 and the activity change, negative = activation was -45.9% (inactive).
`O=C(Nc1ccc(Br)cc1)Nc1ccccc1Cl` was tested, and the activation factor was 1.39 and the activity change, negative = activation was -39.4% (inactive).
In the case of `CCOC(=O)C1=CN(Cc2ccc(Br)cc2)S(=O)(=O)NC1C` (centres undefined), the activation factor is reported as 0.968 and the activity change, negative = activation is reported as 3.25% (inactive).
With `CCOC(=O)c1c(C)[nH]c(O)c1C=Nc1ccc(C(F)(F)F)cc1` the activation factor was 0.846 and the activity change, negative = activation was 15.4% (inactive).
With `Cc1cccc(Cn2cnc3c(NS(C)(=O)=O)c(C)c(C)cc32)c1` the activation factor was 1.13 and the activity change, negative = activation was -12.6% (inactive).
In the case of `O=C(Nc1ccc(Cl)c(Cl)c1)N1CCSCC1`, the activation factor is reported as 1.13 and the activity change, negative = activation is reported as -13.4% (inactive).
In the case of `CC(Cc1cccs1)NC(=O)Nc1ccc(Cl)c(Cl)c1` (centres undefined), the activation factor is reported as 0.945 and the activity change, negative = activation is reported as 5.6% (inactive).
With `O=C1Nc2ccccc2C(O)(C(=O)NC2CC2)N1c1ccc(Cl)c(Cl)c1` (centres undefined) the activation factor was 0.911 and the activity change, negative = activation was 8.85% (inactive).
For `C#CCOCCOCCOCCNc1nc(N2CCN(C(=O)CCCCCCCCCCNC(=O)[C@H]([C@@H](C)CC)n3cc(CCCCCN)nn3)CC2)nc(N2CCN(C(=O)CCCCCCCCCCNC(=O)[C@H](CO)n3cc(CCCCCN)nn3)CC2)n1`, the activation factor was 2.51 and the activity change, negative = activation was -151% (active).
`O=C(CSc1ncn[nH]1)CSc1ncn[nH]1` was tested, and the activation factor was 0.517 and the activity change, negative = activation was 48.3% (inactive).
`Cc1ccc(C)c(CN2CCC(CNC(=O)Nc3ccc(F)c(Cl)c3)CC2)c1` was tested, and the activation factor was 1.98 and the activity change, negative = activation was -97.9% (active).
With `O=C(Nc1cccc(-c2cccc(Cl)c2)c1)C1CCN(C2CCC2)CC1` the activation factor was 3.94 and the activity change, negative = activation was -294% (active).
In the case of `O=P(OC1CCS(=O)(=O)C1)(c1ccccc1)c1ccccc1` (centres undefined), the activation factor is reported as 0.921 and the activity change, negative = activation is reported as 7.85% (inactive).
In the case of `O=C(NOCc1ccccc1)c1ccccc1`, the activation factor is reported as 0.948 and the activity change, negative = activation is reported as 5.2% (inactive).
For `C=C(C)c1cccc(C(C)(C)NC(=O)Nc2ccc(C(N)=O)cc2)c1`, the activation factor was 2.18 and the activity change, negative = activation was -118% (active).
In the case of `Cc1cc(C(=O)CSc2nnc(-c3cccc(F)c3)n2N)c(C)n1Cc1ccc2c(c1)OCO2`, the activation factor is reported as 0.849 and the activity change, negative = activation is reported as 15.2% (inactive).
With `Cc1cccc(-n2c(SCC(=O)Nc3ccc4c(c3)OCO4)nnc2-c2ccoc2C)c1` the activation factor was 1.03 and the activity change, negative = activation was -2.65% (inactive).
`COc1ccc(C2=NOC(Cn3nc(-c4ccccc4)cc3C(=O)NCc3ccccc3OC)C2)cc1` (centres undefined) was tested, and the activation factor was 1.68 and the activity change, negative = activation was -67.7% (inactive).
